In experiment [1] the target is T1, Inhibitor of nuclear factor kappa-B kinase subunit epsilon (Homo sapiens) (UniProt Q14164).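 Note: reported values are averaged percent inhibition figures against human IKKε.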
T1 sequence (whole entry): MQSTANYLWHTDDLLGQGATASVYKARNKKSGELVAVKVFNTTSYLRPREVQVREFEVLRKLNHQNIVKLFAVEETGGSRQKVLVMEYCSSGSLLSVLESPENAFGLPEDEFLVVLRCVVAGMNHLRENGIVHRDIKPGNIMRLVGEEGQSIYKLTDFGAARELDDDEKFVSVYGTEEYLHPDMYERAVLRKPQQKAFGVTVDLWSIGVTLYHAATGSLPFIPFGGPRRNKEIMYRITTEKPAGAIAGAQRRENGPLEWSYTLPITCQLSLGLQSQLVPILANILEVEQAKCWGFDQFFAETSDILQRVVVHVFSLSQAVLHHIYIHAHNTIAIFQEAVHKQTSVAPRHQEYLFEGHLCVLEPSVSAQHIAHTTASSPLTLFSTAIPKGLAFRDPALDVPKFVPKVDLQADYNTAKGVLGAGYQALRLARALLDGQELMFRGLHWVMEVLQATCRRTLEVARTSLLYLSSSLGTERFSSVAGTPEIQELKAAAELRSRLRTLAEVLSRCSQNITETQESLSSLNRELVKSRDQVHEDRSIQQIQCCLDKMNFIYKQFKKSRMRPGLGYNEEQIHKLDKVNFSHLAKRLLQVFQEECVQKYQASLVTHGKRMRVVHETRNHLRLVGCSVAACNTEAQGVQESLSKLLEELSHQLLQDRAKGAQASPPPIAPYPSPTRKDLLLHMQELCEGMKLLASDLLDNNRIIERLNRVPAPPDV
Conditions: at 1 µM.

In experiment [2] the target is T2, Serine/threonine-protein kinase Nek1 (Homo sapiens) (UniProt Q96PY6).
T2 sequence (whole entry): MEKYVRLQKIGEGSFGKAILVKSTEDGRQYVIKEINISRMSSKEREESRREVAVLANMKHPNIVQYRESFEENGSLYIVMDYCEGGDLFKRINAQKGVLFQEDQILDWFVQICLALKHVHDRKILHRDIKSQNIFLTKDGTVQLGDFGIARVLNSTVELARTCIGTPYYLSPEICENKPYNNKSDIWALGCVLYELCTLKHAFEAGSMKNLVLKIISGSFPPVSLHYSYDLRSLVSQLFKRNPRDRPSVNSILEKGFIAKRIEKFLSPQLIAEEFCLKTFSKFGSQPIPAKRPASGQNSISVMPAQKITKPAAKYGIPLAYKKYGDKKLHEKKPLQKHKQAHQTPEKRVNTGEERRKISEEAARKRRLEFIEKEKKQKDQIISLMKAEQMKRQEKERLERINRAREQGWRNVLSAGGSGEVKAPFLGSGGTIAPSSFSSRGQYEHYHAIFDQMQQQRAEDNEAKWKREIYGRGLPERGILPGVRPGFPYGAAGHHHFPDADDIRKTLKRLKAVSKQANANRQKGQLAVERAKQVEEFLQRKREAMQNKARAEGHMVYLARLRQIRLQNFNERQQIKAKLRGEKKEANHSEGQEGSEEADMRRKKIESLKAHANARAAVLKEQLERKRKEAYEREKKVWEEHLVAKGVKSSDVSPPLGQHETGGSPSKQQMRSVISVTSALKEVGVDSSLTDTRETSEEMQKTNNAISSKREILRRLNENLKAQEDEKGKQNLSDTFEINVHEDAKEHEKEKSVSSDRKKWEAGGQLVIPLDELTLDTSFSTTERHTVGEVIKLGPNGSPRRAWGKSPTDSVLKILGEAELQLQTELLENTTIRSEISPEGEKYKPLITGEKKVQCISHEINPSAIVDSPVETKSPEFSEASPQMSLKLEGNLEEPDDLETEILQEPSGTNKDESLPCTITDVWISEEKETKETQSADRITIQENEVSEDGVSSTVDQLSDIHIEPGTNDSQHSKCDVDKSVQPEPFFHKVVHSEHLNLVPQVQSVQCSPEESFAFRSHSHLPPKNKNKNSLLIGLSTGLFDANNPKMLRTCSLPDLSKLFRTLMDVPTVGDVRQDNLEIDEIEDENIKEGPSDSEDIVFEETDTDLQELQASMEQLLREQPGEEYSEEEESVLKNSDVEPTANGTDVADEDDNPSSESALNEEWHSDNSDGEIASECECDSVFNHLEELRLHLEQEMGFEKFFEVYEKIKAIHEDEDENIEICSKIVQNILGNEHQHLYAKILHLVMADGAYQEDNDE
Conditions: at 0.1 µM.

In experiment [3] the target is T2, Serine/threonine-protein kinase Nek1 (Homo sapiens). The following applies: at 1 µM.
In experiment [4] the target is T3, Serine/threonine-protein kinase Nek2 (Homo sapiens) (UniProt P51955).
T3 sequence (whole entry): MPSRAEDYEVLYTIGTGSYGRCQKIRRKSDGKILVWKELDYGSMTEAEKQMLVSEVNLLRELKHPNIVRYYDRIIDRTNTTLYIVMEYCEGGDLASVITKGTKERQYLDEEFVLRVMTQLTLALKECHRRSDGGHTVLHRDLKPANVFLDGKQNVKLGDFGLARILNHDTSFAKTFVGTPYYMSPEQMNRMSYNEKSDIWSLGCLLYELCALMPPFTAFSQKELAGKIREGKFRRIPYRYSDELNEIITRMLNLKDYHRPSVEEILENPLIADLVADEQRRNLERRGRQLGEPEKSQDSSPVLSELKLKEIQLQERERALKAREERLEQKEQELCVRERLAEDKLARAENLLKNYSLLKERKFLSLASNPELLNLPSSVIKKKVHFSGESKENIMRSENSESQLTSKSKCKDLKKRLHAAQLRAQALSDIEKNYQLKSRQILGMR
Conditions: at 0.1 µM.

Experiment [5] has as its target T3, Serine/threonine-protein kinase Nek2 (Homo sapiens). The following applies: at 1 µM.
For experiment [6], the target named is Serine/threonine-protein kinase Nek6 (Homo sapiens) (UniProt Q9HC98). The following applies: at 0.1 µM.
For experiment [7] the target is unchanged. Conditions: at 1 µM.
The target in experiment [8] is Serine/threonine-protein kinase Nek7 (Homo sapiens) (UniProt Q8TDX7). The following applies: at 0.1 µM.
Experiment [9] shares this target. The following applies: at 1 µM.
For experiment [10], the target named is T4, Serine/threonine-protein kinase Nek9 (Homo sapiens) (UniProt Q8TD19).
T4 sequence (whole entry): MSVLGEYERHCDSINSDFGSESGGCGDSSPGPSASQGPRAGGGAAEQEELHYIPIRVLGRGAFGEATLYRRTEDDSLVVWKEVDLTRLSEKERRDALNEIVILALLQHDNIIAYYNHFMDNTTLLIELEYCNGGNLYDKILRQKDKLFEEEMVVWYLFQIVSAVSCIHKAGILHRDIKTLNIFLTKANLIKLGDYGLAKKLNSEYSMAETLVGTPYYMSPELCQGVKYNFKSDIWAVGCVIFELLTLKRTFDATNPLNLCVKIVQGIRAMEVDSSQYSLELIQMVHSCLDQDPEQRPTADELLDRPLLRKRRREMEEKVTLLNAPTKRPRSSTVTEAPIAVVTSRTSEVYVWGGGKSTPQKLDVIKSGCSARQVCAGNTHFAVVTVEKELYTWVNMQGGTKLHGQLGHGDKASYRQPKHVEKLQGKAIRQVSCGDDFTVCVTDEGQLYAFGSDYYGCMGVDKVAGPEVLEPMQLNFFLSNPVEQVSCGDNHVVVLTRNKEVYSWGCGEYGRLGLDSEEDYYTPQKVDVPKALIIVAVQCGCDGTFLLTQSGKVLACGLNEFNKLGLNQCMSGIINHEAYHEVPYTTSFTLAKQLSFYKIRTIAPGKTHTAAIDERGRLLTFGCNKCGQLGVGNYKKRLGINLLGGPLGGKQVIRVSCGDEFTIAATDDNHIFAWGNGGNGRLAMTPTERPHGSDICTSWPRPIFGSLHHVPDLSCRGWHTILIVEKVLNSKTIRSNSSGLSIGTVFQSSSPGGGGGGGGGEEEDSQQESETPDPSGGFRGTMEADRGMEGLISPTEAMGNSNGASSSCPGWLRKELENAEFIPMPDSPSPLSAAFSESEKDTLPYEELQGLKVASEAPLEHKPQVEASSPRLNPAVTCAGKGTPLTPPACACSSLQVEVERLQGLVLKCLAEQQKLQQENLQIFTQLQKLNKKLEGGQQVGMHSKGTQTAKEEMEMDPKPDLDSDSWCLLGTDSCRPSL
The following applies: at 0.1 µM.

Experiment [11] concerns the target T4, Serine/threonine-protein kinase Nek9 (Homo sapiens). The following applies: at 1 µM.
Experiment [12] concerns the target Serine/threonine-protein kinase PLK1 (Homo sapiens) (UniProt P53350). The following applies: at 0.1 µM.
Experiment [13] has the same target. The following applies: at 1 µM.
In experiment [14] the target is T5, Dual specificity protein kinase TTK (Homo sapiens) (UniProt P33981).
T5 sequence (whole entry): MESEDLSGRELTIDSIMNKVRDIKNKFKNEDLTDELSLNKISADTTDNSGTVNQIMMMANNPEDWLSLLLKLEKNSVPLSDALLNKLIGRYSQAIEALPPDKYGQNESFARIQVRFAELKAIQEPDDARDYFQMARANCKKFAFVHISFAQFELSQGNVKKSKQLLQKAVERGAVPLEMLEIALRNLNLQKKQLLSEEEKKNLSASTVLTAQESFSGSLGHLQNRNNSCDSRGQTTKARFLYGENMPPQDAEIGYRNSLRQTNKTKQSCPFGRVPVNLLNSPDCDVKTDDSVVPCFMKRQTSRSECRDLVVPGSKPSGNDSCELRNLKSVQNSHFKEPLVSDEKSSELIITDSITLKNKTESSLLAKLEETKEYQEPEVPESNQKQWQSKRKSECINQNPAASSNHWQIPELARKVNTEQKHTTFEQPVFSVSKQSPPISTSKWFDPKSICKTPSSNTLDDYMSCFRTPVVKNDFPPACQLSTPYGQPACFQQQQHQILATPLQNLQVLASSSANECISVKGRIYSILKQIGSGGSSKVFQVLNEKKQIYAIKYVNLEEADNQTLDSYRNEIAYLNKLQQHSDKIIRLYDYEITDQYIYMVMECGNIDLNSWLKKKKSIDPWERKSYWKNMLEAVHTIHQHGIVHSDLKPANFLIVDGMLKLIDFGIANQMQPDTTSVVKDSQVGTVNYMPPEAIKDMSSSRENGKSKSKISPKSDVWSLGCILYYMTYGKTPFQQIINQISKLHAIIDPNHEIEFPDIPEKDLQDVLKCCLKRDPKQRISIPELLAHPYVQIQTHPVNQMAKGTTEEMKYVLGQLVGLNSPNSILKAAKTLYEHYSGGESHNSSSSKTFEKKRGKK
Conditions: at 0.1 µM.

Experiment [15] has as its system T6, Receptor-type tyrosine-protein kinase FLT3 (Homo sapiens), P36888 [D835Y].
T6 sequence (whole entry): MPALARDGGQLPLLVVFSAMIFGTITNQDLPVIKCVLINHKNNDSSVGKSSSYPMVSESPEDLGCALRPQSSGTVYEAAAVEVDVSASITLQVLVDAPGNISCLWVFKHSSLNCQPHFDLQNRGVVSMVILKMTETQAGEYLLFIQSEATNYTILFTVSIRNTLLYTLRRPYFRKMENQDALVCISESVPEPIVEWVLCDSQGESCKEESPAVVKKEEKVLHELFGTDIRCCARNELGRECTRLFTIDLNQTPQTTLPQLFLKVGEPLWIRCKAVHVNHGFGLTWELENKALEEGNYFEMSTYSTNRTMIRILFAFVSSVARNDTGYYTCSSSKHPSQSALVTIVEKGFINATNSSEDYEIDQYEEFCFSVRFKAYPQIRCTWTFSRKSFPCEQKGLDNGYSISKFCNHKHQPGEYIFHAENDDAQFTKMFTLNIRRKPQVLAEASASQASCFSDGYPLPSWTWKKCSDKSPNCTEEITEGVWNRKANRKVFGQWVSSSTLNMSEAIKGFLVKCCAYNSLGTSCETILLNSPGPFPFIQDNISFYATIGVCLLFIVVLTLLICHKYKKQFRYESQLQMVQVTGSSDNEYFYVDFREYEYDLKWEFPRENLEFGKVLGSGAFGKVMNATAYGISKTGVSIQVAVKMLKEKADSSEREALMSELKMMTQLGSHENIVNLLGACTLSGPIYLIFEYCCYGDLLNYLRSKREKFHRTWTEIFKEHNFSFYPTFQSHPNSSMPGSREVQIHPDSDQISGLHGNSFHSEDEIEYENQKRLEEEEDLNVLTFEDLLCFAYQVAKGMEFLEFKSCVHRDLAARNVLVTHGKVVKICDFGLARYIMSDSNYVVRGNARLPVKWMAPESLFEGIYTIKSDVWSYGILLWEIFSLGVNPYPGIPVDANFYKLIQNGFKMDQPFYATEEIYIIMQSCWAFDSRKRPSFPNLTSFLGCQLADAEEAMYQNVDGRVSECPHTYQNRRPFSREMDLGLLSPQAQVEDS
The following applies: at 1 µM.

Experiment [16] has as its target Vascular endothelial growth factor receptor 3 (Homo sapiens) (UniProt P35916). The following applies: at 0.1 µM.
Experiment [17] has the same target. Conditions: at 1 µM.
Experiment [18] concerns the target Macrophage colony-stimulating factor 1 receptor (Homo sapiens) (UniProt P07333). Conditions: at 0.1 µM.
The target is the same in experiment [19]. Conditions: at 1 µM.
Experiment [20] deals with Tyrosine-protein kinase Fyn (Homo sapiens) (UniProt P06241). The following applies: at 0.1 µM.

Molecules are shown by their SMILES.

Sequence of Serine/threonine-protein kinase PLK1 (Homo sapiens) (P53350 whole entry): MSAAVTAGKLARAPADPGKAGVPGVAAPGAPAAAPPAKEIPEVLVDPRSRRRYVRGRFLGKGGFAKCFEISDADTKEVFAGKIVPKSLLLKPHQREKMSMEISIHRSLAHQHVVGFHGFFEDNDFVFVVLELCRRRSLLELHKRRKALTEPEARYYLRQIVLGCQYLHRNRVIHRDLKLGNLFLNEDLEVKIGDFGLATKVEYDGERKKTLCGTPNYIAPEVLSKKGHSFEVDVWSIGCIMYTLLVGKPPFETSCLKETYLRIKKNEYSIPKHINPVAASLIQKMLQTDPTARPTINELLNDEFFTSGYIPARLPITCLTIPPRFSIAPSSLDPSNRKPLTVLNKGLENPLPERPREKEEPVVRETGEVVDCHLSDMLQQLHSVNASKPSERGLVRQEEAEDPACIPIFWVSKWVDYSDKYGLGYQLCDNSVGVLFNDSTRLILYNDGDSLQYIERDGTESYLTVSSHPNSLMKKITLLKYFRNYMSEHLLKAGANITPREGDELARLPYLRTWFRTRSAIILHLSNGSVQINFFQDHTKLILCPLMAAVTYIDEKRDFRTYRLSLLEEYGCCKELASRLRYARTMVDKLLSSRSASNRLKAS
Sequence of Macrophage colony-stimulating factor 1 receptor (Homo sapiens) (P07333 whole entry): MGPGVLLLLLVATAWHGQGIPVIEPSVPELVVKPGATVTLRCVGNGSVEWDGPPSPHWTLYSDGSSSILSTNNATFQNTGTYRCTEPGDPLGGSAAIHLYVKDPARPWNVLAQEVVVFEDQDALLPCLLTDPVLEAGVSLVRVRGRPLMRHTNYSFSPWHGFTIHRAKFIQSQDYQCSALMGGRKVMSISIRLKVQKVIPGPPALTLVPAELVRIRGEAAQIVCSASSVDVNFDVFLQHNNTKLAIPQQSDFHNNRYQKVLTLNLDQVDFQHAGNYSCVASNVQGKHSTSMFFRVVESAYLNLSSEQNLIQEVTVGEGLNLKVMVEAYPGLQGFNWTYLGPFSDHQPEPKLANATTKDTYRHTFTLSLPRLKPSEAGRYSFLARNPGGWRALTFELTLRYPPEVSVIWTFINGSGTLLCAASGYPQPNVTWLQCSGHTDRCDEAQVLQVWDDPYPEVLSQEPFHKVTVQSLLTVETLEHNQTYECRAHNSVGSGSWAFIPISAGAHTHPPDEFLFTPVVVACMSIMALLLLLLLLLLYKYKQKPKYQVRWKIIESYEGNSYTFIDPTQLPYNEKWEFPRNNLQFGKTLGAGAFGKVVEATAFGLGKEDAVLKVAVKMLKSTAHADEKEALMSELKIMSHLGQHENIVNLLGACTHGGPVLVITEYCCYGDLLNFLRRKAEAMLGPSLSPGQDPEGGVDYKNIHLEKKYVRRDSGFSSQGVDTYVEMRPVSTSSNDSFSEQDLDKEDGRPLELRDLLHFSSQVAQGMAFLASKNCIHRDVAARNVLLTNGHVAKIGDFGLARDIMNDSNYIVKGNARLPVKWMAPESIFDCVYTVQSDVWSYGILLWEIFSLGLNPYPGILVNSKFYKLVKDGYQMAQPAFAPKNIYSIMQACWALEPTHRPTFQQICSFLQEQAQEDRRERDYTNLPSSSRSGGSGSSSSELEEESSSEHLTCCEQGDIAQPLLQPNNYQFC
Sequence of Vascular endothelial growth factor receptor 3 (Homo sapiens) (P35916 whole entry): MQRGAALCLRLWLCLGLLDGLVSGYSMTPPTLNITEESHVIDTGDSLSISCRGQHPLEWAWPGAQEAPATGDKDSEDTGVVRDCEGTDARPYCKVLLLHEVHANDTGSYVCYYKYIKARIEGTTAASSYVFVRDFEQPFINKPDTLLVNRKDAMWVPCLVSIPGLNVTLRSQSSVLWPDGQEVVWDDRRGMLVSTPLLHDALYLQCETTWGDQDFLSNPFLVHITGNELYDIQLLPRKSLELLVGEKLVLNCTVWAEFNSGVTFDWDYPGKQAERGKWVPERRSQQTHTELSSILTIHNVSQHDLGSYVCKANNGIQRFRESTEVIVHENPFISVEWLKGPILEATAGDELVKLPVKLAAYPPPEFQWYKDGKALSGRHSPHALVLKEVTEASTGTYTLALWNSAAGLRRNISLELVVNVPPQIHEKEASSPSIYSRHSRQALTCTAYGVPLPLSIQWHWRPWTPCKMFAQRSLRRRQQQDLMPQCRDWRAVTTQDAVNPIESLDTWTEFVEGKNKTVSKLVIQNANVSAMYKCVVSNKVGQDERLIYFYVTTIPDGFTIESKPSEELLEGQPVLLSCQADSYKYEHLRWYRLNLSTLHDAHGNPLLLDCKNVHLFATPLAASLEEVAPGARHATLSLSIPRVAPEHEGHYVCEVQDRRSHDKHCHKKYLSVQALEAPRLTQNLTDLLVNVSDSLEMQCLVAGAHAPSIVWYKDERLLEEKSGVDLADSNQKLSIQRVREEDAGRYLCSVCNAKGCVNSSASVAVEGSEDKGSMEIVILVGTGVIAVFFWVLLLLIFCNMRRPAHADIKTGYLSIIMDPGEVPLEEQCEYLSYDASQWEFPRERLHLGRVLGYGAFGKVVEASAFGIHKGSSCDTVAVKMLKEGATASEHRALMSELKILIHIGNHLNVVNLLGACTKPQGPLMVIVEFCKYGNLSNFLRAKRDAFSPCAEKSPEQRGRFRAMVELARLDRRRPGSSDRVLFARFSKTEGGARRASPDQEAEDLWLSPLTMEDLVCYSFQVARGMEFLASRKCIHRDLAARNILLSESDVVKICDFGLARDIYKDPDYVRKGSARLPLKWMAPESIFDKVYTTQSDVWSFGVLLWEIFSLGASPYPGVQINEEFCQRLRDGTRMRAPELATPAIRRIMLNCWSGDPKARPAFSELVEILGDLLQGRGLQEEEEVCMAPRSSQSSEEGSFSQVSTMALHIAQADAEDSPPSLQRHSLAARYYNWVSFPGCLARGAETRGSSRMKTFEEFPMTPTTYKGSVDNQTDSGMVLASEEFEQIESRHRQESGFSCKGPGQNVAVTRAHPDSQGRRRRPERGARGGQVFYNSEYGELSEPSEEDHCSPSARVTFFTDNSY
Sequence of Serine/threonine-protein kinase Nek6 (Homo sapiens) (Q9HC98 whole entry): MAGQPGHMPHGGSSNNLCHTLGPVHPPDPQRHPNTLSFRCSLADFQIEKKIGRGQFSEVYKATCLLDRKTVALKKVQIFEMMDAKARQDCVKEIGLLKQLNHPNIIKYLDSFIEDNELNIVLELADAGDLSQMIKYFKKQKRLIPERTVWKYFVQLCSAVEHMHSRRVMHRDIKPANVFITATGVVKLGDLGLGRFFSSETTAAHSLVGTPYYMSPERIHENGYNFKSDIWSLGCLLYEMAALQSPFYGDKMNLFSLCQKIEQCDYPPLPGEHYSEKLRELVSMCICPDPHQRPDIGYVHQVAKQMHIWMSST
Sequence of Serine/threonine-protein kinase Nek7 (Homo sapiens) (Q8TDX7 whole entry, looked up): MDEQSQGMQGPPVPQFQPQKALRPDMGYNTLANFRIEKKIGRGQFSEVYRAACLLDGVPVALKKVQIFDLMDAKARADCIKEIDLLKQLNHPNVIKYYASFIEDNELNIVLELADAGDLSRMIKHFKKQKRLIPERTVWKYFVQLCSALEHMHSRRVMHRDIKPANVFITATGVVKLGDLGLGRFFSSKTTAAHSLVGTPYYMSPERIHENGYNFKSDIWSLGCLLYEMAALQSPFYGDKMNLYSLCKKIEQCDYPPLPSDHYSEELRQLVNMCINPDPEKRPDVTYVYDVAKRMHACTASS
Sequence of Tyrosine-protein kinase Fyn (Homo sapiens) (P06241 2-537 limits assumed): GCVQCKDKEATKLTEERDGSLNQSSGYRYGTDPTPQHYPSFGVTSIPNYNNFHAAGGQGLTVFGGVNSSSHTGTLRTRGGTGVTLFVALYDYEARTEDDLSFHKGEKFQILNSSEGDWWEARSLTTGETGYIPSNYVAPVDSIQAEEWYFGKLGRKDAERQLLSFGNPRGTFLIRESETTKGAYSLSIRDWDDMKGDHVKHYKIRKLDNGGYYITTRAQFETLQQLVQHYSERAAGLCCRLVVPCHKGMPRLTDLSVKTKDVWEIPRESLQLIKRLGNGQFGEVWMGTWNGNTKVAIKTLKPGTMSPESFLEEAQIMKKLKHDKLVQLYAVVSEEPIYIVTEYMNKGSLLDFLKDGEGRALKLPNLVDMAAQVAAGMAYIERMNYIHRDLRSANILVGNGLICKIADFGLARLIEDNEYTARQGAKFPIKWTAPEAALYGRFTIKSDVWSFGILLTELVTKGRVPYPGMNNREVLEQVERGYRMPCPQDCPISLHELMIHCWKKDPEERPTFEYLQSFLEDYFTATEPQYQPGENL

Take `Nc1nccc(C#Cc2cncnc2Nc2ccc(OCc3cccc(F)c3)c(Cl)c2)n1`: the inhibition – broadly, the drop in the measured response relative to a control, in per cent – turned out to be 6.36% in experiment [1]; 2.09% in experiment [2]; 3.18% in experiment [3]; 4.14% in [4]; 5.98% in experiment [5]; 1.4% in [6]. The inhibition in experiment [7] was -0.89%; in [8] it was 3.1%; in [9], 3.35%; in experiment [10], 8.89%; in experiment [11], 1.53%; in [12], 3.36%. The inhibition came to 3.68% in [13]; 5.31% in [14]; 7.19% in experiment [15]; 3.89% in [16]; 0.33% in experiment [17]; 2.3% in experiment [18]. In addition, the inhibition was 5.18% in experiment [19] and -0.31% in experiment [20].

For the molecule `COc1cc(Nc2nccc(-c3cnn4ncccc34)n2)cc(OC)c1`, the inhibition in [1] is 28.2%; in experiment [2], 2.05%; in [3], 19.3%; in experiment [4], 2.03%; in experiment [5] it was 12%; in experiment [6] it was -0.86%. The inhibition in experiment [7] stood at 2.06%; in [8], 2.07%; in [9] it was 3.54%; in experiment [10] it was 17.3%; in experiment [11], 69.9%; in experiment [12] it was 6.63%. Besides, the inhibition amounted to 36.9% in experiment [13]; 7.15% in experiment [14]; 77.3% in experiment [15]; 10.4% in experiment [16]; 45.4% in experiment [17]; 68.2% in [18]. Also, the values for the inhibition in experiment [19] and in experiment [20] were 94.2% and 7.87%, respectively.
